About 2,200 (92%) of roughly 2,400 compounds were called active. So high a share suggests a set chosen from earlier hits. The list shows a part of the results. Values without a mark were called inactive.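 The calls were made as follows: active = mean inhibition over triplicate runs exceeds the cutoff derived for the earlier primary screen (cut at about 25% in these data); inactive = the rest.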

The target of the assay is Platelet-activating factor acetylhydrolase IB subunit alpha2 (Homo sapiens) (UniProt P68402). Briefly: inhibition of human PAFAH1B2 catalytic subunit – biochemical, fluorescence polarization, FP-rhodamine probe, triplicate, confirmation (AID 493034).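 Also: 0% = enzyme with DMSO and 100% = wells lacking PAFAH1B2 protein; inhibitors lower polarization by leaving the probe unbound.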 To be noted: recombinant PAFAH1B2, FP-rhodamine probe fluorescence polarization; at 3.39 µM; hits give high values. (In fluorescence polarisation assays a small probe gives low polarisation when free and higher when bound to something large.)
Sequence of Platelet-activating factor acetylhydrolase IB subunit alpha2 (Homo sapiens) (P68402 whole entry, looked up): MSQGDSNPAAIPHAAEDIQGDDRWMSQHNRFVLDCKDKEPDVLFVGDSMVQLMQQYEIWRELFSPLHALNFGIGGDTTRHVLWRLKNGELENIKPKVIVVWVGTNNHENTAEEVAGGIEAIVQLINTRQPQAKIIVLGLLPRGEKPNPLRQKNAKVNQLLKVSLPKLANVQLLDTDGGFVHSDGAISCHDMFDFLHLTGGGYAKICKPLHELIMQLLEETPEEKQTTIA
As a reminder, the inhibition is the change of the read-out against control, counted positive when it falls. For the molecule `Cc1ccc(S(=O)(=O)/N=C2\SC(CC(=O)Nc3ccc(F)cc3)C(=O)N2c2ccccc2)cc1` (stereo not given), the inhibition was 23.5%.
As for `CN(C(=O)CSc1nc(-c2ccc(C(C)(C)C)cc2)c(C#N)c(=O)[nH]1)C1CCCCC1`, the inhibition is 20.1%.
As to `O=C(NCCc1ccc(Cl)cc1)c1ccc(=O)[nH]c1`, the inhibition is 19.5%.
As to `CN(Cc1cccs1)C(=O)CCNS(=O)(=O)c1ccc(Br)cc1`, the inhibition is 21.4%.
For `CC(C)(C)OC(=O)[C@H]1[C@H](c2ccc([N+](=O)[O-])cc2)C2(C(=O)c3ccccc3C2=O)C2c3ccccc3C=NN21` (stereo not given in full), the inhibition was 73.7% (active).
With `CCc1ccc(-c2nc(CSCC(=O)N3CCN(c4ccccn4)CC3)c(C)o2)cc1`, the inhibition was 53% (active).
With `C[C@H]1CCC[C@]2(C)C[C@H]3OC(=O)C(CN4CCCCCC4)[C@H]3C=C12` (stereo not given in full), the inhibition was 17.8%.
Regarding `CCN1C(=O)N/C(=C/c2cc(C)n(Cc3ccccc3)c2C)C1=O`, the inhibition was 77.5% (active).
With `COc1ccc(NC(=O)O/N=C/c2ccc(Br)cc2)cc1`, the inhibition was 7.26%.
With `N#C/C(=C\c1cc2c(cc1Br)OCO2)c1ccc(C(=O)O)cc1` the figure was 23.6%; with `Cc1ccc(S(=O)(=O)N2CCC(=O)N(C(COC(=O)Nc3ccccc3)Cc3ccccc3)CC2)cc1` (stereo not given), 32.5% (active).
Take `O=C(/C=C/c1ccc(F)cc1)NC(=S)NNC(=O)[C@H]1C[C@@H]1c1ccccc1`: the inhibition was 47.2% (active).
Take `O=C(O)CNC(=O)C12CC3CC(CC(Cl)(C3)C1)C2`: the inhibition was 22.2%.
In the case of `Cc1ccc(C)c(NC(=O)CN(C)C(=O)c2ccc3[nH]c4c(c3c2)CC(C)CC4)c1` (stereo not given), the inhibition was 29.8% (active).
The figure for `Cc1ccc(S(=O)(=O)n2cc(CO)c3ccccc32)cc1` is 40% (active); for `Cn1c(=O)oc2cc(S(=O)(=O)NCCC(=O)NCCc3ccc(Cl)cc3)ccc21` it is 19.6%; for `O=C(O)c1[nH]c2ccccc2c1C(c1ccccc1)c1c(C(=O)O)[nH]c2ccccc12` it is 75.9% (active).
Regarding `Cc1ccc(CN2[C@@H](CC3CCCCC3)COCCS2(=O)=O)cc1`, the inhibition was 23.1%.
As to `CN(CC(=O)Nc1ccc(C#N)cc1)Cc1ccc(Cl)cc1`, the inhibition was 19.9%.
The figure for `O=C1NC[C@H](c2ccccc2)OC(=O)[C@H](Cc2ccc(F)cc2)C/C=C\C[C@H]1CC(=O)N(CCO)Cc1ccccc1` is 49.6% (active); for `O=C1OC[C@@H]2CCCN2C(=O)[C@@H](CC(=O)N(CCO)Cc2ccccc2)C/C=C\C[C@H]1Cc1ccc(F)cc1` it is 29.1% (active); for `NC(=O)c1c(NC(=O)CN2CCN(S(=O)(=O)c3ccccc3)CC2)sc2c1CCC2` it is 1.51%.
The figure for `CC1(COS(N)(=O)=O)CCCCC1` is 16.8%; for `CCC(C)c1c(N)n(S(=O)(=O)c2ccc(C)cc2)oc1=O` (stereo not given) it is 23.5%; for `O=C(O)CCn1cc(/C=C\C(=O)c2ccc(Cl)cc2)c(-c2cccc(Br)c2)n1` it is 41.1% (active).
With `Cc1ccc2c(c1)C=CC(C)N2C(=O)c1ccccc1` (stereo not given), the inhibition is 21.4%.
In the case of `Cc1ccc(O)c(N=Cc2cc(Cc3ccccc3)cc([N+](=O)[O-])c2O)c1`, the inhibition is 20.2%.
Consider `O=C(CCN1C(=O)/C(=C/c2ccccc2Cl)SC1=S)NC1=NCCS1`, for which the inhibition was 6.52%.
Consider `S=c1[nH]nc(CSCCOc2ccc(Cl)cc2Cl)o1`, for which the inhibition is 23.3%.
Consider `ONC(=Nc1ccc(Cl)cc1)c1ccccc1`, for which the inhibition was 23.1%.
As to `O=C(O)c1[nH]c2ccc(Br)cc2c1CCN1C(=O)c2cccc([N+](=O)[O-])c2C1=O`, the inhibition was 41.5% (active).
In the case of `O=C(CCN1C(=O)/C(=C/c2ccccc2F)SC1=S)N[C@@H](CO)Cc1ccccc1`, the inhibition is 60.2% (active).
Regarding `CC1CCC2C(C1)c1sc(=O)[nH]c1SC2(C)C` (stereo not given), the inhibition is 55.2% (active).
The figure for `S=c1[nH]nc(Cc2ccc(Br)cc2)n1/N=C/c1ccc(Cl)cc1` is 20%; for `O=C(NNC(=O)C1CCN(S(=O)(=O)c2ccc(Cl)cc2)CC1)c1ccccc1` it is 24%.
Take `O=c1c2c(nc3cc(-c4ccc(Cl)cc4)[nH]n13)CCS2`: the inhibition is 11.7%.
`O=C1OC[C@@H]2CCCN2C(=O)[C@H](CC(=O)N(CCO)Cc2ccccc2)C/C=C\C[C@H]1Cc1ccc(F)cc1`: the inhibition is 33.2% (active).
For the molecule `O=C1C(=O)N2C(=C1C(=O)N1CCCCCC1)c1ccccc1CC21CCCC1`, the inhibition was 32.8% (active).
Take `O=C(Nc1ccc(N2CCOCC2)cc1)C1(c2ccc(Cl)cc2)CCC1`: the inhibition is 78.4% (active).
Regarding `O=c1[nH]c(CSc2nc3ccccc3s2)nc2ccccc12`, the inhibition was 16.8%.
As for `CC1CCN(S(=O)(=O)c2ccc(N/N=C(/C#N)C(N)=O)cc2)CC1`, the inhibition was 27.9% (active).
Take `Cn1nc(C(=O)NCCc2ccc(Cl)cc2)c2c1-c1ccccc1S(=O)(=O)C2`: the inhibition is 23.3%.
As for `Cc1ccccc1C(=O)N1CCN(c2ccc(NC(=O)CSc3ccc(Cl)cc3)cc2)CC1`, the inhibition is 23.5%.
Consider `N#C/C(=C/c1cn[nH]c1-c1ccc(Br)cc1)C(=O)O`, for which the inhibition was 20.3%.
Turning to `O=[N+]([O-])c1ccc(O)c(/C=N/Nc2nc3ccccc3[nH]2)c1`, the inhibition is 28.4% (active).
As to `Clc1ccc(OCCSCc2nc3ccccc3[nH]2)cc1`, the inhibition was 22.6%.
The figure for `O=C(NNC(=O)C12CC3CC(CC(C3)C1)C2)c1cccc([N+](=O)[O-])c1` is 18.9%; for `CCOCCCNC(=O)Cc1c(C(=O)O)[nH]c2ccc(Cl)cc12` it is 26.3% (active).
In the case of `O=C1N[C@@H](Cc2c[nH]c3ccccc23)COC(=O)[C@@H](Cc2ccc(F)cc2)CC/C=C/C[C@@H]1CC(=O)N(CCO)Cc1ccccc1`, the inhibition is 21.5%.
Regarding `O=C(CSc1ccccc1)NC(=O)NCc1ccccc1`, the inhibition is 21.7%.
Turning to `Cc1noc(C)c1COc1ccccc1C(=O)NC(C)c1ccc(Cl)cc1` (stereo not given), the inhibition was 15.7%.
The figure for `CC(C)(C)c1ccc(S(=O)(=O)/N=C2\C=C(NS(=O)(=O)c3ccccc3)C(=O)c3ccccc32)cc1` is 11.4%; for `C[C@H](CO)N1C[C@H](C)[C@@H](CN(C)C(=O)Nc2ccc(C(F)(F)F)cc2)Oc2c(NC(=O)Nc3ccccc3)cccc2C1=O` it is 42.3% (active); for `Cn1c(=S)[nH]c2sc3c(c2c1=O)CCC(C(C)(C)C)C3` (stereo not given) it is 41.1% (active).
In the case of `COc1ccc(S(=O)(=O)Nc2ccc3c(c2)C(=O)N([C@H](C)CO)C[C@H](C)[C@@H](CN(C)S(=O)(=O)c2ccccc2)O3)cc1`, the inhibition is 22.7%.
Consider `Cc1ccc([N+](=O)[O-])c(-c2n[nH]c(=S)n2-c2cccc(Cl)c2)c1`, for which the inhibition was 24%.
With `O=S(=O)(Nc1ncccn1)c1ccc(NC(=S)NCCc2ccc(Cl)cc2)cc1` the figure was 36.6% (active).
Regarding `C/C(=N\O)C1/C(=N/O)CC2C1C2(C)C` (stereo not given), the inhibition is 31.7% (active).
As to `CNc1nc(NCCOC23CC4CC(CC(C4)C2)C3)nc(OCC(F)(F)F)n1`, the inhibition is 22.2%.
Turning to `CCC[C@@H]1CCCO[C@@](C(=O)NCc2ccccn2)(C(F)(F)F)C1`, the inhibition was 20%.
On to `O=c1[nH]c(CCl)nc2cc(-c3ccc(Cl)cc3)sc12`, for which the inhibition was 61% (active).
With `O=C(NNS(=O)(=O)c1ccc(Cl)cc1)c1cc(-c2ccccc2)nc2ccccc12` the figure was 54.4% (active); with `O=C1NC[C@@H](c2ccccc2)OC(=O)[C@H](Cc2ccc(F)cc2)CC/C=C/C[C@H]1CC(=O)N(CCO)Cc1ccccc1`, 52.6% (active).
For the molecule `COc1ccc(NC(=O)N(C)C[C@H]2Oc3c(NC(=O)Nc4ccc(C(F)(F)F)cc4)cccc3C(=O)N([C@H](C)CO)C[C@@H]2C)cc1`, the inhibition is 28.7% (active).
As for `CC12CC3CC(C)(C1)CC(C(=O)N1CCN(C(=O)c4ccco4)CC1)(C3)C2`, the inhibition was 16.1%.
Regarding `CC(Sc1ccc(Br)cc1)C(N)=O` (stereo not given), the inhibition was 27.6% (active).
Regarding `CCC(=O)Nc1cc(C)c(NC(=O)C23CC4CC(CC(C4)C2)C3)cn1`, the inhibition was 22.1%.
For the molecule `N#CC1(C#N)CC(C=O)=C(N)C1(C#N)CC(=O)C12CC3CC(CC(C3)C1)C2` (stereo not given), the inhibition was 17.2%.
For the molecule `Cn1c(COc2ccc(Cl)cc2)nnc1SCc1ncc(-c2ccccc2)o1`, the inhibition was 22.4%.
On to `CC(C(=O)Nc1ccccc1-c1ccccc1)N1CCN(S(=O)(=O)c2ccccc2)CC1` (stereo not given), for which the inhibition was 22%.
`CCOc1cc(/C=C(/C#N)c2ccc(F)cc2)ccc1OCc1ccc(C(=O)O)o1`: the inhibition was 4.35%.
With `C=C1C(=O)[C@@]23[C@H](O)C[C@@H]4C(C)(C)CC[C@H](O)[C@@]4(C)[C@@H]2CC[C@@H]1[C@H]3O`, the inhibition is 84.8% (active).
Turning to `O=C1OC(c2ccccc2)=N/C1=C/c1cccc(OC(=O)c2cccs2)c1`, the inhibition is 15.5%.
In the case of `Cc1ccc(S(=O)(=O)N2CCN(C(=S)NCCc3ccccc3)CC2)cc1`, the inhibition was 34.8% (active).
Take `O=C1OC[C@H]2CCCN2C(=O)[C@@H](CC(=O)N(CCO)Cc2ccccc2)C/C=C\C[C@@H]1Cc1ccc(F)cc1`: the inhibition is 27.5% (active).
Consider `COc1ccccc1N1CCN(S(=O)(=O)c2ccc(Cl)cc2)CC1`, for which the inhibition is 24.1%.
For the molecule `CCOc1ccc(OCCSc2nc3ccccc3c(=O)[nH]2)cc1`, the inhibition was 3.03%.
On to `CC1CCN(S(=O)(=O)c2ccc(N=NC3=C(O)CC(C)(C)CC3=O)cc2)CC1`, for which the inhibition is 49.4% (active).
With `CCOc1cc(Br)cc(C(c2c(C(=O)O)[nH]c3ccccc23)c2c(C(=O)O)[nH]c3ccccc23)c1O`, the inhibition was 62.7% (active).
With `S=C(NCCc1ccc(Cl)cc1)NC1CCCCC1`, the inhibition was 22.8%.
For the molecule `O=C(COC(=O)C12CC3CC(CC(C3)C1)C2)NNC(=O)c1ccccc1`, the inhibition was 21.4%.
With `Oc1cc2c(cc1O)CN(C(=S)NCCc1ccc(Cl)cc1)CCC2`, the inhibition is 55.2% (active).
With `O=C(NCCSc1ncc(-c2ccc(F)cc2)[nH]1)c1ccc2c(c1)OCO2` the figure was 20.8%; with `Cn1cnc2cc(NCc3ccc(Cl)cc3)ccc21`, 35.2% (active).
In the case of `CCN(CC(=O)Nc1ccc(NC(C)=O)cc1)Cc1c(O)ccc2cc(Br)ccc12`, the inhibition is 59.1% (active).
Take `COC(=O)c1cc(NS(=O)(=O)c2ccc(N3CCCCCC3)c([N+](=O)[O-])c2)cc(C(=O)OC)c1`: the inhibition was 23.8%.
Turning to `Nc1nc(-c2ccc(Br)cc2)cs1`, the inhibition is 92.3% (active).
In the case of `Cc1ccc(Sc2ccc(/C=C3/C(=O)NN(c4ccccc4)C3=O)o2)cc1`, the inhibition is 73.8% (active).
Take `C=CCNC(=O)C1CCN(S(=O)(=O)c2ccc(Br)cc2)CC1`: the inhibition was 23.8%.
In the case of `COc1cc(/C=N/N(C)S(=O)(=O)c2ccc(C)cc2)cc([N+](=O)[O-])c1O`, the inhibition is 30.5% (active).

The record behind these values is PubChem BioAssay AID493034 (The Scripps Research Institute Molecular Screening Center, 2011).
